28 molecules from ChEMBL document CHEMBL3988442, “University of Dundee, Small-Polar-MMV Screening Library” (2021) can be followed below.

Screen size: about 48,000 compounds; about 13,000 (27%) showed an effect of 50% or more. This is one part of the list.

The test relates to Wolbachia pipientis. In words: Anti-Wolbachia Cell-Based Screen. It counts as functional. Set-up: scale not given: in the data most compounds retested in dose-response had high values. The note with it: 5 µM.
On to `CN(C)[C@H]1CCN(c2ccnc(C(=O)NCc3ccco3)c2)C1`, for which the “Percent Effect” value was -12.58%.
Turning to `COCC1(CNc2cc(C(C)C)nc(N)n2)CC1`, the “Percent Effect” value is 12.37%.
Under `COc1cccc(NC(=O)N2CCC(O)(C(F)(F)F)C2)c1` (stereo not drawn) stands -18.52%.
On to `CC(C)NC(=O)[C@H]1C[C@@H]2[C@@H](C1)OCCN2Cc1ccsc1.O=C(O)C(F)(F)F`, for which the “Percent Effect” value is given as 9.511%.
Take `CCC(C)(CC(=O)OC)NCc1c(C)noc1C` (stereo not drawn): the “Percent Effect” value is -10.12%.
On to `O=C(COC1CCCC1)N1C[C@@H]2CN(Cc3ccoc3)CCO[C@@H]2C1.O=C(O)C(F)(F)F`, for which the “Percent Effect” value is reported as -10.48%.
`CN1CCN(C(=O)c2n[nH]c3c2CCN(Cc2nccs2)C3)CC1`: the “Percent Effect” value was -5.603%.
To `Cc1nc(C)c(CC(=O)NCc2ccc(F)cc2F)s1` belongs 12.14%; to `CCC1CN(C(=O)c2[nH]nc(C)c2Br)CCO1` (stereo not drawn), -57.1%.
To `CCOc1ncccc1C(=O)N1CCCC1c1c(C)nn(C)c1Cl` (stereo not drawn) belongs 122.7%; to `CN(C)c1nc2c(c(=O)[nH]1)Cc1ccccc1OC2`, -4.691%; to `CN(CC1CCCCO1)S(=O)(=O)c1cccc(C(=O)N2CCOCC2)c1` (stereo not drawn), 99.86%.
For the molecule `Cc1nccn1C1(C(=O)O)CCN(Cc2ccc3nsnc3c2)CC1`, the “Percent Effect” value came to 4.136%.
As for `CCc1nc2n(n1)CC(NCC(=O)Nc1cc(C)on1)CC2` (stereo not drawn), the “Percent Effect” value was -10.03%.
Take `CC(=O)N1[C@H](CN(C)C)C[C@@H]2CN(C(=O)Cc3cccs3)CC[C@@H]21.O=C(O)C(F)(F)F`: the “Percent Effect” value was found to be 96.5%.
To `Cn1cc(CN(CC2(O)CNCCOC2)C2CCCCC2)cn1` (stereo not drawn) belongs 106.6%; to `C[C@@H]1CN(CCCOc2ccc(F)cc2)CC[C@@]1(O)C1CCOCC1`, 97.34%.
To `COC(=O)N1CCN(C(=O)c2ccc(C)c(N3CCNC3=O)c2)CC1` belongs -15.45%; to `Cc1csc2c(N3CCC(NCCCc4ccncc4)CC3)ncnc12`, -7.721%; to `CCC(CNC(=O)c1ccc(Br)o1)N1CCc2ccccc2C1` (stereo not drawn), -5.246%.
For `CCOCCCC(=O)Nc1cc(C(N)=O)ccc1N1CCCCC1`, the “Percent Effect” value is 2.668%.
Under `CCc1nc(CN2CCN(c3ncnc4cc(F)ccc34)CC2)no1` stands -16.98%; under `CCN(Cc1noc(C)n1)C(=O)CCn1c(C)cc2ccccc21`, -6.675%; under `N#Cc1ccccc1N1CCC(Nc2nccnc2C#N)CC1`, -4.6%.
To `CCc1ccc(CN2CCN(c3ccc(C(N)=O)cn3)CC2)nc1` belongs 17.95%; to `CC(C)c1nc(C2CCCN2CCc2ccccn2)no1` (stereo not drawn), 92.65%.
For the molecule `CC1CN(C)CCN1C(=O)c1ccn(-c2cccc(Cl)c2)n1` (stereo not drawn), the “Percent Effect” value was -2.456%.
To `CN1CCC(Cc2cc(Nc3ncccn3)ncn2)CC1` belongs -2.002%.
